Test results as given in PubChem BioAssay (EPA / NIEHS).
Inconclusive results are not listed. Active and inactive are the calls of the source. Rule for the calls: active = hit-call score of the fitted dose curve at least 0.9, where 1 is the maximum; inconclusive = response in the unintended direction; inactive = score below 0.9.

Experiments:
[1] = target: human Peroxisome Proliferator-activated Receptor alpha (PPARa), PPARA (gene 5465) (UniProt Q07869); experiment: ATG_PPARa_TRANS: Attagene TRANS-FACTORIAL HepG2 Assay for human Peroxisome Proliferator-activated Receptor alpha (PPARa) (AID 2283001)
In short: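 HepG2 cells transiently transfected with multiplexed GAL4-UAS reporters driven by exogenous chimeric NR-Gal4 proteins; reporter mRNA measured after 24 h dosing. Read-out by RT-PCR, 6-FAM labelling, HpaI digestion and capillary electrophoresis; gain of signal versus DMSO.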

[2] = target: Retinoic acid receptor alpha (Homo sapiens) (UniProt P10276); experiment: ATG_RARa_TRANS: Attagene TRANS-FACTORIAL HepG2 Assay for human Retinoic Acid Receptor alpha (RARa) (AID 2283005)
In short: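 HepG2 transiently transfected with multiplex GAL4-UAS reporter units including a human RARa–GAL4 chimera; 24 h compound exposure. Reporter mRNA quantified by RT-PCR, 6-FAM labeling and capillary electrophoresis; gain of signal versus DMSO.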

[3] = target: Peroxisome proliferator-activated receptor gamma (Homo sapiens) (UniProt P37231); experiment: ATG_PPARg_TRANS: Attagene TRANS-FACTORIAL HepG2 Assay for human Peroxisome Proliferator-activated Receptor-gamma (PPARg) (AID 2283007)
In short: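 Read-out: reporter mRNA induction, detected by fluorescence after RT-PCR and capillary electrophoresis. Transiently transfected human HepG2 liver cells carrying a chimeric NR-Gal4 construct were dosed for 24 h; activity was fitted upward relative to DMSO.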

[4] = target: Nuclear receptor subfamily 1 group I member 2 (Homo sapiens) (UniProt O75469); experiment: ATG_PXR_TRANS: Attagene TRANS-FACTORIAL HepG2 Assay for human Pregnane X Receptor (PXR) (AID 2283008)
In short: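 Read-out is fluorescence of labelled reporter cDNA fragments separated by capillary electrophoresis after RT-PCR and HpaI digestion. Source: HepG2 cells carrying PXR-GAL4/UAS reporter constructs, treated 24 h; activity fitted upward relative to DMSO.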

[5] = target: human Retinoic Acid Receptor gamma (RARg), RARG (gene 5916) (UniProt P13631); experiment: ATG_RARg_TRANS: Attagene TRANS-FACTORIAL HepG2 Assay for human Retinoic Acid Receptor gamma (RARg) (AID 2283009)
In short: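 Transient transfection of HepG2 with multi-reporter constructs, then 24 h chemical treatment. Total RNA isolated, reverse-transcribed, PCR-amplified, fluorescently labelled and resolved by capillary electrophoresis; activity scored as mRNA induction versus DMSO.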

[6] = target: Retinoic acid receptor RXR-alpha (Homo sapiens) (UniProt P19793); experiment: ATG_RXRa_TRANS: Attagene TRANS-FACTORIAL HepG2 Assay for human Retinoid X Receptor alpha (RXRa) (AID 2283012)
In short: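 Transient transfection of human HepG2 with multiple GAL4-UAS reporter constructs; 24 h compound exposure; total RNA isolated, reverse-transcribed, PCR-amplified, 6-FAM labelled, HpaI-cut, resolved by capillary electrophoresis. Positive-direction fit versus DMSO.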

[7] = target: human Retinoid X Receptor beta (RXRb), RXRB (gene 6257) (UniProt P28702); experiment: ATG_RXRb_TRANS: Attagene TRANS-FACTORIAL HepG2 Assay for human Retinoid X Receptor beta (RXRb) (AID 2283013)
In short: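 Transfect HepG2 with GAL4-UAS multi-reporter constructs (chimeric NR-Gal4, TRANS format); dose compound 24 h; isolate RNA, RT-PCR, FAM primer extension, HpaI digest; quantify by capillary electrophoresis; positive direction vs DMSO.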

[8] = target: human Thyroid Receptor alpha (THRa1), THRA (gene 7067) (UniProt P10827); experiment: ATG_THRa1_TRANS: Attagene TRANS-FACTORIAL HepG2 Assay for human Thyroid Receptor alpha (THRa1) (AID 2283014)
In short: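 Transient HepG2 transfection, NR-Gal4 chimera driving GAL4-UAS reporters; 24 h compound exposure; total RNA, oligo(dT) RT, PCR, fluorescent primer extension, capillary electrophoresis. Upward direction vs DMSO control.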

[9] = target: human Retinoic Acid Receptor beta (RARb), RARB (gene 5915) (UniProt P10826); experiment: ATG_RARb_TRANS: Attagene TRANS-FACTORIAL HepG2 Assay for human Retinoic Acid Receptor beta (AID 2283004)
In short: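 Readout is reporter mRNA induction: RNA reverse-transcribed, PCR-amplified, FAM-labelled, HpaI-cut and resolved by capillary electrophoresis. Transiently transfected HepG2 cells carrying exogenous NR–Gal4 chimeras were dosed for 24 h; activity fitted upward relative to DMSO.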

[10] = target: human RAR-related Orphan Receptor gamma (RORg), RORC (gene 6097) (UniProt P51449); experiment: ATG_RORg_TRANS: Attagene TRANS-FACTORIAL HepG2 Assay for human RAR-related Orphan Receptor gamma (RORg) (AID 2283011)
In short: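 Transient MRTU transfection of HepG2 (TRANS format, exogenous NR-Gal4 chimera). 24 h dosing. Total RNA → oligo(dT) RT → PCR → 6-FAM labelling → HpaI cut → CE. Gain vs DMSO.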

[11] = target: human Vitamin D Receptor (VDR), VDR (gene 7421) (UniProt P11473); experiment: ATG_VDR_TRANS: Attagene TRANS-FACTORIAL HepG2 Assay for human Vitamin D Receptor (VDR) (AID 2283022)
In short: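 RT-PCR/capillary electrophoresis read-out of reporter mRNA induction in transiently transfected HepG2; 24 h dosing; chimeric NR-Gal4 (TRANS format); gain-of-signal fit against DMSO baseline.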

[12] = target: human RAR-related Orphan Receptor beta (RORb), RORB (gene 6096) (UniProt Q92753); experiment: ATG_RORb_TRANS: Attagene TRANS-FACTORIAL HepG2 Assay for human RAR-related Orphan Receptor beta (RORb) (AID 2283010)
In short: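 Readout is reporter-gene mRNA induction, detected as fluorescence after RT-PCR and capillary electrophoresis, fitted for gain of signal against DMSO controls. Transiently transfected HepG2 liver cells carrying GAL4-UAS reporter constructs were treated for 24 hours.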

Measured: AC50

human Vitamin D Receptor (VDR), VDR (gene 7421), sequence (P11473 whole entry, looked up, the tested form may be a part): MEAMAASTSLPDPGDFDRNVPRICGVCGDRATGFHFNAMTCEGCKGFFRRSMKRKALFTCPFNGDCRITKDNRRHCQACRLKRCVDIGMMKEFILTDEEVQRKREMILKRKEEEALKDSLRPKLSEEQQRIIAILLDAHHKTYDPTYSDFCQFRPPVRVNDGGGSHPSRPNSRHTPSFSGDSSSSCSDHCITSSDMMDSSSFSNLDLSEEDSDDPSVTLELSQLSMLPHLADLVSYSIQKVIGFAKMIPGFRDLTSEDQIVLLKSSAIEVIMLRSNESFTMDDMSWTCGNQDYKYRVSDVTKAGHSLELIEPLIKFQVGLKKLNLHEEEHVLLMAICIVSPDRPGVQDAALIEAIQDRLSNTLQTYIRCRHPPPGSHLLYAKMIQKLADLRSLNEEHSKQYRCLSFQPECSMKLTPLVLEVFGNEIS
human RAR-related Orphan Receptor gamma (RORg), RORC (gene 6097), sequence (P51449 whole entry, looked up, the tested form may be a part): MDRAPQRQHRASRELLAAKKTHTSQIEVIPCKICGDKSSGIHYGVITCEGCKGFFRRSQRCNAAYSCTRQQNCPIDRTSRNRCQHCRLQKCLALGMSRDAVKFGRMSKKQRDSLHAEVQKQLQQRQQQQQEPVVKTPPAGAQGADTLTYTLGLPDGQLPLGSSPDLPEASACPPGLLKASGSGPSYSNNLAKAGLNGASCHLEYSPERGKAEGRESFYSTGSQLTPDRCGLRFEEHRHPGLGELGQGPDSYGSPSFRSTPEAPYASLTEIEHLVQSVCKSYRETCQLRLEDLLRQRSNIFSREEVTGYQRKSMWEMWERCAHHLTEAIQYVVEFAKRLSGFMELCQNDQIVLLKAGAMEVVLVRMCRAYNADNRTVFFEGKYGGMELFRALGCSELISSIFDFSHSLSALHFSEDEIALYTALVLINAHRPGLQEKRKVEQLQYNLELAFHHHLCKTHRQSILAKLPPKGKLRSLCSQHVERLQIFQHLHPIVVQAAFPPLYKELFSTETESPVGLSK
human Retinoid X Receptor beta (RXRb), RXRB (gene 6257), sequence (P28702 whole entry, looked up, the tested form may be a part): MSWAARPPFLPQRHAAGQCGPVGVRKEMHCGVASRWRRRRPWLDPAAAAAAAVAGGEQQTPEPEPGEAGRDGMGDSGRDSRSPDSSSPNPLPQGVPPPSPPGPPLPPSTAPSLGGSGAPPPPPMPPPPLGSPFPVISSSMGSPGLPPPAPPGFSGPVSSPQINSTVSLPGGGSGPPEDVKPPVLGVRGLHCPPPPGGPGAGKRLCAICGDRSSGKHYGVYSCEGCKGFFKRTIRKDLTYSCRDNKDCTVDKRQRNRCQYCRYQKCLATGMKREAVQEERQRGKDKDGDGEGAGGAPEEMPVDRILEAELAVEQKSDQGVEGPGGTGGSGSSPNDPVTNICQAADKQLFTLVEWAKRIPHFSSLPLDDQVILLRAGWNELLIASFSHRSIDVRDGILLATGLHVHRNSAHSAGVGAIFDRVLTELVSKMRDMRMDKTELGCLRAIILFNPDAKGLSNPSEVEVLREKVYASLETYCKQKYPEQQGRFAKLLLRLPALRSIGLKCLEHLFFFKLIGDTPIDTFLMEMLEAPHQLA
Retinoic acid receptor RXR-alpha (Homo sapiens), sequence (P19793 whole entry, looked up, the tested form may be a part): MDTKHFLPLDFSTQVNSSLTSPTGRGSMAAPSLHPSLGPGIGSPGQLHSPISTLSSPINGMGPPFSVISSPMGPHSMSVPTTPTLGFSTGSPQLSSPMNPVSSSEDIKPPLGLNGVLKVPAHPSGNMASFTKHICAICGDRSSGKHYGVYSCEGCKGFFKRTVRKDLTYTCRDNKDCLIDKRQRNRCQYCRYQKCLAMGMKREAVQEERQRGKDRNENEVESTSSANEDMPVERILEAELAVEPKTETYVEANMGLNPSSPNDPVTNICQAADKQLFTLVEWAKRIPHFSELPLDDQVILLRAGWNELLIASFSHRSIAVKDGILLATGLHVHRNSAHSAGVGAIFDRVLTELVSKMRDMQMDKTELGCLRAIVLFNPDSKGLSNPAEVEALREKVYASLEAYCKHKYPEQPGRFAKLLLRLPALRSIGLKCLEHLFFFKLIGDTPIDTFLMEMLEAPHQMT
human Peroxisome Proliferator-activated Receptor alpha (PPARa), PPARA (gene 5465), sequence (Q07869 whole entry, looked up, the tested form may be a part): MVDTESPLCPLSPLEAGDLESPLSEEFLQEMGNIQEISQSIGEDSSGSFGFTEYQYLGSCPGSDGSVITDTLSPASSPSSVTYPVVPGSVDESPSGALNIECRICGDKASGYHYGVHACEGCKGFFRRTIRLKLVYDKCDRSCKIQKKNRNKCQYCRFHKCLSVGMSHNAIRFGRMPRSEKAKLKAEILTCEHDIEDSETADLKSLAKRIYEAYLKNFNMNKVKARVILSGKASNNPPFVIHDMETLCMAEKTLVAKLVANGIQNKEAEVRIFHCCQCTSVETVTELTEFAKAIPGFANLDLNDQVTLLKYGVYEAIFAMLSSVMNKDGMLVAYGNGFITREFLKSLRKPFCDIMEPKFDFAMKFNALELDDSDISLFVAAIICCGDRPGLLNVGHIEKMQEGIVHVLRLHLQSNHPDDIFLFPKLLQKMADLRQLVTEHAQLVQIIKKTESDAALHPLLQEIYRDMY
human Retinoic Acid Receptor gamma (RARg), RARG (gene 5916), sequence (P13631 whole entry, looked up): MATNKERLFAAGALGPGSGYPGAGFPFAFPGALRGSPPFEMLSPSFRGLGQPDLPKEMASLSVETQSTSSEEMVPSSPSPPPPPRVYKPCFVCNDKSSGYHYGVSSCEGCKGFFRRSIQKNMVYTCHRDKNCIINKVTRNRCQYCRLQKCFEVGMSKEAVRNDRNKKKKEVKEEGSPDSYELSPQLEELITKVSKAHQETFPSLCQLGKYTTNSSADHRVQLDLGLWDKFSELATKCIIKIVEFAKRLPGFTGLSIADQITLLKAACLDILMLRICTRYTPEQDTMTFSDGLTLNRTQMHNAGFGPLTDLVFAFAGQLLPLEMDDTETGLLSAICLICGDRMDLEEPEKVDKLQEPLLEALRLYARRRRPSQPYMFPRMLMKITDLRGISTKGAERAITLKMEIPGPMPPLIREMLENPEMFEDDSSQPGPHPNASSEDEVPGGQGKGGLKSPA
Nuclear receptor subfamily 1 group I member 2 (Homo sapiens), sequence (O75469 whole entry, looked up, the tested form may be a part): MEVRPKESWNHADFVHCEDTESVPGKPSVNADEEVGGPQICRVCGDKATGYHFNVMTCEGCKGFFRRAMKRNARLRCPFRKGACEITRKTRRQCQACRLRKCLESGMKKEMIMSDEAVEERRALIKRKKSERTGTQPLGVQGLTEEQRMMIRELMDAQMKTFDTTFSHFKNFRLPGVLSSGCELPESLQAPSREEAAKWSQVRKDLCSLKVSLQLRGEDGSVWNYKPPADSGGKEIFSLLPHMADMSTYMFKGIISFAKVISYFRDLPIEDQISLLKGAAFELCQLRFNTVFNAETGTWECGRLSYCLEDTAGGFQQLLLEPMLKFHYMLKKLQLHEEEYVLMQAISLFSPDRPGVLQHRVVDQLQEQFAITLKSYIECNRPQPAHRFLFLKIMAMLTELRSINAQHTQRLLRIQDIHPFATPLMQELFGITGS
Retinoic acid receptor alpha (Homo sapiens), sequence (P10276 whole entry, looked up, the tested form may be a part): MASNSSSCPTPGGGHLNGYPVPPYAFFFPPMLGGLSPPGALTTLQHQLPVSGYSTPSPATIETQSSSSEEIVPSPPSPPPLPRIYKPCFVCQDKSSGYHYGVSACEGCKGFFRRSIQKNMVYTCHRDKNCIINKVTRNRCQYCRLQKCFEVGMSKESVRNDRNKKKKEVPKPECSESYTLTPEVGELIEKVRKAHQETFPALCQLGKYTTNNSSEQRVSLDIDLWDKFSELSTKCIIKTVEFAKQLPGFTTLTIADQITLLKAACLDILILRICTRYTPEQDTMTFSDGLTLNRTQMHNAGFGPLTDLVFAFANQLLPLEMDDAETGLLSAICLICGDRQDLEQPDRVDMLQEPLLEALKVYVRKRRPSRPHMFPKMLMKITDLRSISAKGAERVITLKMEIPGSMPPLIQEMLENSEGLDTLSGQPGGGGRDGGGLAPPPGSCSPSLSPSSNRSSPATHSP
human Thyroid Receptor alpha (THRa1), THRA (gene 7067), sequence (P10827 whole entry, looked up, the tested form may be a part): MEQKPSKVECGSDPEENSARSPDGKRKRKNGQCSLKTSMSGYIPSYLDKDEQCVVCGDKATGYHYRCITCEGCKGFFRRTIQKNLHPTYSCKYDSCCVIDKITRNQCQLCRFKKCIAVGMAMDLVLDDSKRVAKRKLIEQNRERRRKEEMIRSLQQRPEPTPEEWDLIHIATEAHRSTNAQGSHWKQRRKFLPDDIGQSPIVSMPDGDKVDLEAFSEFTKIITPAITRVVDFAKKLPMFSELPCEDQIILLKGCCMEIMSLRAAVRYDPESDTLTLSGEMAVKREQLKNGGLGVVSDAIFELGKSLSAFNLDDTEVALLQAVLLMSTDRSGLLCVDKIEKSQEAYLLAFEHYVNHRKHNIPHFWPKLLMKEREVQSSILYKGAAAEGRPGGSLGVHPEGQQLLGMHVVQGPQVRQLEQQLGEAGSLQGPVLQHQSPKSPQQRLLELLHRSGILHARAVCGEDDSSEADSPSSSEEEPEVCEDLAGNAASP
human RAR-related Orphan Receptor beta (RORb), RORB (gene 6096), sequence (Q92753 whole entry, looked up, the tested form may be a part): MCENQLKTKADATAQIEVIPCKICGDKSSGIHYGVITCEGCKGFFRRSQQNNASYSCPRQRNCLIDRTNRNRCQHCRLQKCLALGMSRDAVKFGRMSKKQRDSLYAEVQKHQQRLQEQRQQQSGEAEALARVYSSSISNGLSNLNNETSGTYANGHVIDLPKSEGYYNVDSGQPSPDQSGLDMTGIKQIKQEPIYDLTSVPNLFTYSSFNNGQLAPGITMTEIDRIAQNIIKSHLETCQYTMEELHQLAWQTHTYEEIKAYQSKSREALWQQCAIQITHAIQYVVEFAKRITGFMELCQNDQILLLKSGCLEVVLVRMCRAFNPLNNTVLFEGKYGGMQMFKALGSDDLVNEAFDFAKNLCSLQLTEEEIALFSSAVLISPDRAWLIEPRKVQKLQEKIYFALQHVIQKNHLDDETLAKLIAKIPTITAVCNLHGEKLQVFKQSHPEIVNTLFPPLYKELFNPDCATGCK

O=C(Nc1ccccc1)c1ccccc1O
active: [3] 55.9 µM
inactive: [1] | [2] | [4] | [5] | [6] | [7] | [8]

O=C1OC(=O)c2cc(Oc3ccc4c(c3)C(=O)OC4=O)ccc21
inactive: [1] | [9] | [10] | [6] | [7] | [8] | [11]

CC(C)=CC1CC(C)CCO1 (stereo unspecified)
inactive: [1] | [2] | [10] | [6] | [11]

COc1ccc([C@@H]2CC(=O)c3c(O)cc(O[C@@H]4O[C@H](CO[C@@H]5O[C@@H](C)[C@H](O)[C@@H](O)[C@H]5O)[C@@H](O)[C@H](O)[C@H]4O)cc3O2)cc1OC
inactive: [1] | [3] | [4] | [5] | [10] | [6] | [8] | [11]

FC(F)(F)C(=NOCC1OCCO1)c1ccc(Cl)cc1
active: [7] 20.4 µM
inactive: [1] | [3] | [4] | [12] | [6] | [11]

COc1cc(NC(=O)CC(C)=O)c(OC)cc1Cl
inactive: [1] | [3] | [4] | [5] | [12] | [6] | [7]

COc1ccc(-c2coc3cc(O)ccc3c2=O)cc1
inactive: [1] | [3] | [4] | [6] | [7]

COC(=O)c1c(C)cc(O)c(C)c1O
inactive: [1] | [3] | [4] | [5] | [6] | [7] | [8] | [11]

CCCCC/C=C\CCC=O
active: [3] 53.6 µM
inactive: [1] | [4] | [7] | [11]

CC(=O)NS(=O)(=O)c1ccc(N)cc1
inactive: [1] | [2] | [4] | [5] | [10] | [6] | [11]

O=P(O)(O)Oc1ccccc1
active: [8] 8.7 µM
inactive: [1] | [2] | [11]

O=c1[nH]c(=O)c2[nH]c(=O)[nH]c2[nH]1
inactive: [1] | [9] | [12] | [10] | [8]
